The source of these data is the OligoGym collection.
Note: reference of the scale not given here.

One experiment has as its target XCL2. As to the kind of experiment: pooled miR-30 sensor sort-seq; sequence = guide strand. The following applies: shRNA.
As for CTTGATTCTGCTAACTGGCAGT, the sensor-assay potency score (higher = more potent) was -1.63.
Still for that read-out and setting: the figure for CTATGTGAGACTTCACTCCCTA is -0.487; for TCACACAGGTCCTCCTATGTGA it is -0.506.
Still for that read-out and setting: the figure for TGCTAACTGGCAGTCGCTGGGT is -0.761; for TAAAAGGTGAGTATAATCTCAG it is -0.178; for TTCTGCTAACTGGCAGTCGCTG it is -1.02.
As for TCTGCTAACTGGCAGTCGCTGG, the sensor-assay potency score (higher = more potent) was -0.99.
The same measure, in the same setting: for TATAATCTCAGTCCATGAGGGT the value was -0.365.
Still for that read-out and setting: the figure for TCTTGATTCTGCTAACTGGCAG is -0.712; for TTGATTCTGCTAACTGGCAGTC it is -0.401; for TATGTGAGACTTCACTCCCTAC it is -0.968.
The same measure, in the same setting: for ATAATCTCAGTCCATGAGGGTG the value was -1.29.

The next experiment concerns the target XKR5. The experiment is described as above. The following applies: shRNA.
The sequence TAGTGTCTCACATTGAATGGAA registered a sensor-assay potency score (higher = more potent) of -0.0169.
For the sequence TTCTCTAATAAATATAGTGTAT, the sensor-assay potency score (higher = more potent) is -1.07.
In the case of TAAATTACCAGTGAGACACTGC, the sensor-assay potency score (higher = more potent) stood at 0.68.
The sequence TAATATTGTACCCTAATCCAAA registered a sensor-assay potency score (higher = more potent) of -1.28.
TAAGTTATTCTACTATTCCTTT: the sensor-assay potency score (higher = more potent) was -0.571.
